Sampled rows, rich in hits. Any-hit rate of the full collection: about 3%.
PAFAH2 inh: PAFAH2 (human) inhibition; recombinant PAFAH2, FP-rhodamine activity probe, fluorescence polarization; inhibition, % at 3.39 µM; AID 492956; 340,000 tested, 0.99% active;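 active means inhibition above the mean over all tested compounds plus 3 SD, cut at about 30% in these data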;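 further: inhibitors block probe labeling of enzyme so polarization drops; 0% = enzyme with DMSO and 100% = wells lacking PAFAH2 protein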
PAFAH1B3 FP inh: inhibitors of human PAFAH1B3; AID 492972; 340,000 tested, 0.28% active; inhibition, % at 3.39 µM; Q15102; recombinant PAFAH1B3, FP-rhodamine probe, fluorescence polarization;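 active means inhibition above the screen-wide average of all tested compounds plus 3 SD, cut at about 25% in these data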;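 further: 0% = enzyme with DMSO only and 100% = wells lacking PAFAH1B3 protein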
Target sequence (Q15102 whole entry, looked up): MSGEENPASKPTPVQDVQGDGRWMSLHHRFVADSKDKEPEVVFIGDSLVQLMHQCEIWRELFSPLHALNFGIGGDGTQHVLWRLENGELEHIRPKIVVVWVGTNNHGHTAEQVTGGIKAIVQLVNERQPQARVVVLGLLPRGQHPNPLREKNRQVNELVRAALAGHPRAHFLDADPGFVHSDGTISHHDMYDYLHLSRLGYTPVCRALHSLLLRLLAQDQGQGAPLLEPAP
Fh CTSL1 inh: cathepsin L1 inhibition, PFM18AAP counter-screen; AID 1906; recombinant F. hepatica cathepsin L1, Z-Leu-Arg-MCA fluorescence; inhibition, % at 5.96 µM; 300,000 tested, 0.49% active;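 active means inhibition above the mean of all tested compounds plus 3 SD, set per screening campaign, cut at about 17% in these data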;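 further: 0% = plate median of test compound wells and 100% = 1 µM Z-Phe-Ala-diazomethylketone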
pPAFAH inh: pPAFAH (human) enzyme inhibition; Q13093; recombinant pPAFAH, FP-rhodamine probe fluorescence polarization; inhibition, % at 3.39 µM; 330,000 tested, 1.5% active; AID 463082;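 active means inhibition above the mean inhibition across the screen plus 3 SD, cut at about 25% in these data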;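 further: inhibitors block binding of the rhodamine activity-based probe so polarization drops; 0% = enzyme with DMSO and 100% = wells lacking pPAFAH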
PP5 primary: inhibitors of human protein phosphatase 5 (PP5). 320,000 tested, 0.18% active. purified PP5c, OMFP substrate fluorescence. P53041. inhibition, % at 6.7 µM;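 active means inhibition above the campaign's mean inhibition across all tested compounds plus 3 SD, cut at about 9.5% in these data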;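 further: 0% = DMSO only and 100% = 100 µM cantharidin control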
PAFAH1B2 FP inh: inhibitors of human PAFAH1B2; P68402; recombinant PAFAH1B2, FP-rhodamine activity probe, fluorescence polarization; inhibition, % at 3.39 µM; 340,000 tested, 1.2% active; AID 492953;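 active means inhibition above the mean of all tested compounds plus 3 SD, cut at about 24% in these data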;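 further: 0% = enzyme with DMSO and 100% = wells lacking PAFAH1B2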
Target sequence (P68402 whole entry, looked up): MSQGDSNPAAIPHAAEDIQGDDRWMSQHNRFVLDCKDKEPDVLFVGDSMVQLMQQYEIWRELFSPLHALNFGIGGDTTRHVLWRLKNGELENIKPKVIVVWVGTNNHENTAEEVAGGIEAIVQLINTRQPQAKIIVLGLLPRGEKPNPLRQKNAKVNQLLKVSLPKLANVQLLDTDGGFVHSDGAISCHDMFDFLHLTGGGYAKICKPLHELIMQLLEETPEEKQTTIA
An asterisk follows results filed as active; nt = no result shown.

SMILES	PAFAH2 inh	PAFAH1B3 FP inh	Fh CTSL1 inh	pPAFAH inh	PP5 primary	PAFAH1B2 FP inh
Cc1ccn2c(=O)nc(SCC(=O)c3ccc(Cl)cc3)nc2c1	6.1	3.5	6.5	24.9*	-0.6	6.0
Cc1ccc(C(=O)C2CC2)cc1C	3.8	3.0	nt	nt	nt	1.5
COc1cccc(C(=S)N2CCOCC2)c1OS(=O)(=O)c1ccc(Cl)cc1	-2.2	10.9	0.1	27.1*	3.3	-2.9
CCC1(CC)NC(=O)N(CC(=O)Nc2sc3c(c2C(N)=O)CCC3)C1=O	16.1	3.2	-0.6	28.0*	-0.1	2.5
CCOC(=O)N/N=C/c1cc(OC)c(O)c(OC)c1	8.5	-1.5	2.3	-1.8	-2.1	8.2
CC1(C)CC2CC(C)(CN2C(=O)Cc2ccccc2)C1 (configuration not stated)	1.2	-1.6	-0.3	0.3	1.9	5.1
O=C(COC(=O)Cc1ccsc1)Nc1ccccc1	15.0	11.6	-7.8	26.7*	-0.8	-3.3
CCc1sc(C(=O)Nc2ccc3c(c2)OCO3)cc1C	16.9	17.8	nt	24.9*	nt	6.1
Cc1ccc(S(=O)(=O)N2CCC(=O)N(CCOCc3cccc(Cl)c3)CC2)cc1	9.5	-5.3	-0.6	20.9	3.5	11.4
Cc1ccc(NS(=O)(=O)c2ccc(C(=O)NCc3ccccn3)cc2)cc1	2.3	7.0	0.7	30.6*	2.9	5.7
CC(C)(C)NC[C@H](O)COc1cccc2c1CCCC2=O	11.9	6.9	-2.7	1.0	1.6	-2.7
CCOc1ccc(N2CC(C(=O)NC3CCSC3=O)CC2=O)cc1 (configuration not stated)	16.2	0.3	0.4	4.5	1.2	3.7
COc1ccc(NS(=O)(=O)c2cc(NC(=O)c3ccc(C)s3)ccc2N2CCOCC2)cc1	-8.8	-3.6	-0.6	27.0*	4.7	0.3
COc1ccc2[nH]c(=O)c(CN(C(=O)C(C)C)c3ccccc3OC)cc2c1	0.5	8.5	-1.1	-0.1	2.4	0.3
Cc1ccc(NC(=O)Nc2cc(S(=O)(=O)N(C)C)ccc2C)cc1	-0.6	1.7	17.8*	3.3	1.9	4.1
O=C(COC(=O)C1CC1)Nc1ncc(C(F)(F)F)cc1Cl	13.4	-0.3	-11.4	14.8	-0.2	3.4
COc1ccc(S(=O)(=O)Nc2ccc3c(c2)C(=O)N([C@@H](C)CO)C[C@H](C)[C@H](CN(C)S(=O)(=O)c2ccc(F)cc2)O3)cc1	6.0	9.4	nt	17.0	nt	39.0*
CC1=NN(c2nc(-c3ccc(F)cc3)cs2)C(=O)C1	13.9	3.9	4.1	30.3*	2.3	5.4
CCOc1ccc(OCCC(=O)OCC(=O)NC2CCCC2)cc1	-3.7	7.5	nt	29.9*	4.7	3.2
Cc1cc(S(=O)(=O)Nc2ccc(C(=O)NCC3CCCO3)cc2)ccc1F (configuration not stated)	nt	nt	nt	2.8	nt	nt
CCOc1ccc(OCCC(=O)OCC(=O)NCc2ccccc2)cc1	-5.6	-3.0	-19.0	31.8*	1.8	-1.2
Cc1nn(CCC(=O)O)c2nc(-c3cccnc3)cc(C(F)(F)F)c12	-9.6	5.9	-1.2	-0.1	1.3	7.9
O=C1OCC/C1=C\c1ccccc1	8.4	2.4	0.5	-5.5	2.2	1.4
COC(=O)[C@H](CCSC)NC(=O)Cn1cnc2c(NCc3ccccc3)ncnc21	-2.4	0.0	nt	-0.3	nt	6.0
Cc1ccc(C(=O)N/N=C/c2cc(Br)ccc2O)cn1	-1.0	14.4	18.7*	1.2	-3.0	5.5
COc1ccc(-n2ccnc2SCC(=O)NC2CCCC2)cc1	4.4	-4.0	nt	-0.1	2.0	-0.2
CCN(Cc1ccccc1)c1ccc(/C=N/NS(=O)(=O)c2ccc(C)c([N+](=O)[O-])c2)cc1	0.7	5.1	-0.9	3.2	2.5	28.2*
O=C(Nc1nnc(-c2ccc3c(c2)CCCC3)o1)C1COc2ccccc2O1 (configuration not stated)	2.9	6.7	-1.5	30.9*	0.6	-0.1
O=S(=O)(c1ccc(SCc2ccc(Cl)cc2)nc1)N1CCCC1	1.8	5.8	nt	-0.6	3.6	25.8*
COC(=O)c1cnc(SCc2ccc(Cl)cc2)n1C	3.7	3.4	0.6	2.3	1.9	2.6
